Sampled rows, rich in hits. Any-hit rate of the full collection: about 2.4%.
S1P3 antag: S1P3 receptor antagonists, primary screen, cell-based; actives 0.27% (n = 170,000); inhibition, % at 4.98 µM; AID 485, 2006; Sphingosine 1-phosphate receptor 3 (Homo sapiens), Q99500; CHO S1P3 NFAT-BLA reporter, FRET fluorescence, antagonist mode;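 active = inhibition above the plate cutoff, the mean inhibition of test wells on that plate plus 3 SD, cut at about 28% in these data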;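 note: cells challenged with S1P at its EC80 of 0.8 µM; blue over green emission ratio from cleaved BLA substrate after 4 h stimulation; 0% = S1P-stimulated wells and 100% = unstimulated DMSO-only wells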
S1P4 antagonist: S1P4 receptor antagonists, primary screen, cell-based. actives 0.26% (n = 220,000). AID 1510, 2009. Sphingosine 1-phosphate receptor 4 (Homo sapiens), O95977. S1P4-expressing cells, antagonist mode, reporter read-out. inhibition, % at 4.98 µM; in the data active = inhibition above about 29%;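 note: 0% = wells stimulated with agonist and 100% = vehicle wells without agonist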
Target sequence (O95977 whole entry, looked up): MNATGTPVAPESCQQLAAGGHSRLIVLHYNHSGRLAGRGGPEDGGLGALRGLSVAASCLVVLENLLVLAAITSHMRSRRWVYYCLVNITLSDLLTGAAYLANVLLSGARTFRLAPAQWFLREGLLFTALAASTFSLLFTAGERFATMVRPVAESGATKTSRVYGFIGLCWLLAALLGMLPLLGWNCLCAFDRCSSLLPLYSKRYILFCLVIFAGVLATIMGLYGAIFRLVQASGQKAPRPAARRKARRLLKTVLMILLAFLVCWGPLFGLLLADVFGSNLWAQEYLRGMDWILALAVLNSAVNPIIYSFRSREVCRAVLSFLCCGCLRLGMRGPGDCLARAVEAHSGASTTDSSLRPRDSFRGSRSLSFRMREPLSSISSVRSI
PGE2 EP2 inh: human EP2 receptor antagonists, primary screen, TR-FRET cAMP, C6 glioma cells. actives 0.52% (n = 260,000). C6 glioma cells expressing human EP2; cells stimulated with saturating PGE2. inhibition, % at 25 µM. Prostaglandin E2 receptor EP2 subtype (Homo sapiens), P43116;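 active = percent inhibition above 40 after rounding to a whole number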;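 note: rat C6 glioma host cells with rolipram phosphodiesterase inhibitor present; the protocol text gives 20 µM as final concentration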
S1P4 ag: S1P4 receptor agonists, primary screen, cell-based; activation, % at 4.98 µM; Sphingosine 1-phosphate receptor 4 (Homo sapiens), O95977; actives 0.35% (n = 220,000); S1P4-expressing cell line, agonist reporter assay; AID 1509, 2009; in the data active = activation above about 11%;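 note: 0% = DMSO vehicle and 100% = reference agonist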
EP2 modulator: EP2 receptor modulators, cAMP readout, primary screen, cell-based, HTRF cAMP, PGE2 stimulation; EP2-expressing cells, cAMP HTRF FRET, PGE2 co-stimulation; induction, % at 25 µM; actives 0.83% (n = 260,000);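 active = compounds whose cAMP rise, as percent of the full-agonist control response, exceeds 60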;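 note: rat C6 glioma line stably carrying human EP2 under a CMV promoter; the protocol text gives 20 µM as final concentration; 100% = response of wells given 1 µM PGE2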
INS promoter inh: inhibitors of insulin promoter-driven GFP, primary screen, imaging, TRM-6 cells (human fetal islet line), eGFP reporter, cell count. inhibition, % at 2 µM. actives 0.9% (n = 130,000). reporter expression induced with tamoxifen. AID 1273, 2008;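 active = inhibition above the mean plus 3 SD, with well images judged a real hit on visual review, cut at about 60% in these data, passing the limit was not always enough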
Starred values were filed as active, the others as inactive; . = no result given; ! = repeats disagree.

SMILES	S1P3 antag	S1P4 antagonist	PGE2 EP2 inh	S1P4 ag	EP2 modulator	INS promoter inh
CCN1C(=O)C(c2ccc(F)cc2)C2(CCN(C(=O)Cc3nc4ccccc4[nH]3)CC2)C1=O (stereo unspecified)	.	.	5	.	-16	.
Cc1cc(NC(=O)c2ccccc2-c2ccccc2C(=O)O)no1	-5	1	5	-1	30	64*
O=C1C2=C(Nc3cc([N+](=O)[O-])ccc3N2)O[C@H]1c1ccc([C@H]2OC3=C(Nc4ccc([N+](=O)[O-])cc4N3)C2=O)cc1	.	.	58*	.	-24	.
COc1ccc(C(=O)NC(C(=O)NCC2CCCO2)C(C)C)cc1 (stereo unspecified)	-23	-12	4	1	1	82*
Cc1cc2[nH]c(=O)c3ccccc3n2n1	.	-11	12	0	32	83*
C[N+](C)(C)c1nc(N)nc2c1ncn2[C@H]1O[C@@H](CO)[C@H](O)[C@H]1O	.	.	45*	.	-3	.
Cc1cc(-c2cncnc2C2CCN(CC(=O)N3CCCCC3)CC2)on1	.	.	.	.	2	.
Cc1ccccc1-n1c(N)c(C(=O)Nc2ccc(F)cc2)sc1=S	-3	-20	7	4	-47	-36
CCc1cc2cc3c(cc2nc1SCC(=O)NC(C)(C)C)OCCO3	.	.	11	.	53	.
CCc1c(C)sc2nc(C)nc(SCC(=O)Nc3ccccc3OC)c12	.	.	9	.	66*	.
O=C(O)c1cccc(NC(=S)NC(=O)c2ccc(-c3ccc(Cl)cc3)o2)c1	-4	11	14	-2	64*	-29
c1csc(-c2nc3ccccn3c2NC2CCCCC2)c1	-10	5	5	-1	61*	.
Cc1cc2ccccc2nc1SCC(=O)N1c2ccccc2CC1C (stereo unspecified)	.	0	22	5	31	100*
Cc1ccc(N2CC(C(=O)NC3CCCC3)CC2=O)cc1 (stereo unspecified)	.	.	50*	.	-30	.
Cc1cc(C)nc(N(C#N)CN2C(=O)c3ccccc3C2=O)n1	.	-3	2	1	22	.
Cc1ccc2nc(C)cc(NCCN(C)C)c2c1	.	.	6	.	-84	.
Cc1cc(OC2CCCCC2)nc(NCc2ccccc2)n1	-8	11	7	10	66*	.
CCCCSc1nc(C)[nH]c1[N+](=O)[O-]	.	-2	6	1	7	75*
Cc1ccc(-c2nc(C(Cl)Cl)c3ccccc3n2)cc1	-3	6	10	1	61*	.
COCCNC(=O)CCCn1c(=O)c2ccccc2n(CC(=O)NCCC2=CCCCC2)c1=O	-31	1	2	2	26	.
COC(=O)[C@H]1[C@@H]2C[C@H]3c4[nH]c5ccccc5c4CCN3C[C@H]2CC[C@@H]1OS(=O)(=O)O	.	.	48*	.	10	.
CN1CCN(CCCNC(=O)c2ccc(/C=C3\Sc4ccccc4N(Cc4ccccc4F)C3=O)cc2)CC1	-6	3	88*	2	-45	-15
CC(C)(O)P(C)(=O)c1ccccc1 (stereo unspecified)	28	8	10	1	-4	.
Cc1ccccc1NC(=O)c1cc2sccc2n1C	.	.	6	.	-85	.
Cc1nn(CC(=O)Nc2ccccc2F)c(=O)c2cc3ccsc3n12	.	.	.	.	-42	.
SMILES	S1P3 antag	S1P4 antagonist	PGE2 EP2 inh	S1P4 ag	EP2 modulator	INS promoter inh
O=C(CSc1nnc(CCCO)n1-c1ccccc1)Nc1nccs1	-5	-12	10	0	27	.
COC(=O)c1ccc(OCC(=O)c2ccc(O)cc2O)cc1	-26	-16	1	2	-7	-19
Cc1nc(Nc2ccc3c(c2)OCO3)c2oc3ccccc3c2n1	.	-18	9	1	-6	82*
Cc1cc2cc3c(cc2nc1SCC(=O)c1ccccc1)OCO3	.	.	13	.	70*	.
CCc1cc2ccccc2nc1SCC(=O)Nc1ccc(OC)cc1	.	.	11	.	19	.
Nc1c(C(=O)Nc2ccccc2)sc2nc(-c3ccco3)ccc12	49	-19	13	1	-60	80*
O=C1N(c2ccccc2)C2CS(=O)(=O)CC2N1c1ccc(Br)cc1 (stereo unspecified)	-9	-11	10	0	-6	-65
CCc1ccc2[nH]c(=O)c(C(c3nnnn3Cc3ccco3)N3CCC(C)CC3)cc2c1 (stereo unspecified)	.	0	3	0	61*	-32
CC(=O)NC1CCN(CC(=O)Nc2ccc(C)cc2)CC1	.	.	5	.	-11	.
CCS(=O)(=O)N1Cc2ccccc2CC1C(=O)NC(C)C12CC3CC(CC(C3)C1)C2 (stereo unspecified)	.	2	11	1	63*	-29
O=C(Nc1ccc(CN2CCOCC2)cc1)c1ccc(-c2cc(Cl)ccc2Cl)o1	.	4	59*	2	-39	13
CC1Cc2ccccc2N1C(=O)Cn1c(=O)oc2cc(S(=O)(=O)N3CCCCC3)ccc21 (stereo unspecified)	81*	-4	14	-1	-10	.
CN1CCN(CC(=O)N2c3ccccc3C(C)(c3ccccc3)CC2(C)C)CC1 (stereo unspecified)	8	-4	9	1	19	-21
Cc1cc2c(o1)c1cnn(CC(=O)NC(C)C)c(=O)c1n2C(C)C	.	.	.	.	-15	.
COCCNc1nnc(-c2cnc(C)cn2)s1	.	.	7	.	-12	.
CCCNC(=S)N(CCCN(C)C)Cc1cc2cc3c(cc2[nH]c1=O)OCCO3	.	.	7	.	-27	.
CCOC(=O)C1CCN(C(=O)c2ccco2)CC1	69*	-9	10	1	-1	.
CCn1c2cc(C)oc2c2cnn(CC(=O)NC3CC3)c(=O)c21	.	.	.	.	-27	.
COc1ccc(-c2c(C#N)c(C)nc3c2C(=O)c2ccccc2-3)cc1	.	-12	31	2	13	89*
Cc1cc(=O)oc2cc(OCC(=O)OCC(=O)Nc3ccccc3F)ccc12	-6	2	5	0	-1	0
O=C(C[N+]1(c2ccccc2)CCOCC1)c1ccccc1	.	.	53*	.	15	.
CC(C)c1nc2cc3ccccc3cc2[nH]1	.	10	9	-1	-44	86*
COc1ccc(/C=C/C2=NN(C)C(=O)CC2)cc1	-3	-7	11	1	12	85*
CC1Cc2cc(C(O)CN3CCC(C(C)(C)C)CC3)ccc2N1S(C)(=O)=O (stereo unspecified)	.	.	5	.	-28	.
CC1=C(C(=O)Nc2ccccc2)C(c2ccc(C)o2)n2c(s/c(=C/c3ccccc3)c2=O)=N1 (stereo unspecified)	.	4	19	2	-21	20
CN1CCN(C(=O)CN(c2cccc(F)c2)S(C)(=O)=O)CC1	.	.	10	.	3	.
COc1ccc(C)cc1NC(=O)N1CCCc2ccccc21	7	-19	2	1	61*	.
Cn1c(N2CCC(C(=O)NCc3ccccc3F)CC2)nc2ccccc21	.	.	.	.	-27	.
Cc1c(Cl)c(C(F)(F)F)nn1CC(=O)NN	-17	7	7	-2	11	-36
O=C(c1ccco1)N1CCN(c2c(-c3ccccc3)c3cc(Cl)ccc3[nH]c2=O)CC1	-5	-24	9	0	47	25
